Measured values from PubChem BioAssay AID485346 (Sanford-Burnham Center for Chemical Genomics, 2010).
Out of some 330,000 compounds screened, about 10,000 (3%) were called active. Many of the other results were omitted from the sample, so actives are more common in it than they were. A number with no mark means an inactive call.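 How the source made its calls: active means inhibition of at least 50% at 8 µM in the primary screen; inactive means the rest.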

target: Protein Mdm4 (Homo sapiens) + E3 ubiquitin-protein ligase Mdm2 (Homo sapiens) (UniProt O15151+Q00987); test: disruptors of Mdm2/MdmX RING complex – cell-based, luminescence, split luciferase, SaOS-2, uHTS, primary screen (AID 485346); settings: SaOS-2 split-luciferase Mdm2/MdmX complementation, at 8 µM, active compounds read high
Sequence (O15151 whole entry, looked up): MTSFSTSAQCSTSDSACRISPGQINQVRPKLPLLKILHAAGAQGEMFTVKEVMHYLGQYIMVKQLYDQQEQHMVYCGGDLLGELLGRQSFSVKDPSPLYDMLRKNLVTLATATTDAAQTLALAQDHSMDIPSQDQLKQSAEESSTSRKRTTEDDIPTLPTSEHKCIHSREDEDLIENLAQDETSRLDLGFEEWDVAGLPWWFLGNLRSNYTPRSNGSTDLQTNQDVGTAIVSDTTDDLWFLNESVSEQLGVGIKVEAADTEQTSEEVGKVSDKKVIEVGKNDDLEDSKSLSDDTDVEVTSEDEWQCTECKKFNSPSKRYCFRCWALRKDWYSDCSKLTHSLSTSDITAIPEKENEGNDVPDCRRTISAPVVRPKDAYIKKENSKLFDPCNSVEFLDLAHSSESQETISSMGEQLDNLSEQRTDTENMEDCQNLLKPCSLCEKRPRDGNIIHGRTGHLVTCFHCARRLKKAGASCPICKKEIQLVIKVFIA
Sequence (Q00987 whole entry, looked up): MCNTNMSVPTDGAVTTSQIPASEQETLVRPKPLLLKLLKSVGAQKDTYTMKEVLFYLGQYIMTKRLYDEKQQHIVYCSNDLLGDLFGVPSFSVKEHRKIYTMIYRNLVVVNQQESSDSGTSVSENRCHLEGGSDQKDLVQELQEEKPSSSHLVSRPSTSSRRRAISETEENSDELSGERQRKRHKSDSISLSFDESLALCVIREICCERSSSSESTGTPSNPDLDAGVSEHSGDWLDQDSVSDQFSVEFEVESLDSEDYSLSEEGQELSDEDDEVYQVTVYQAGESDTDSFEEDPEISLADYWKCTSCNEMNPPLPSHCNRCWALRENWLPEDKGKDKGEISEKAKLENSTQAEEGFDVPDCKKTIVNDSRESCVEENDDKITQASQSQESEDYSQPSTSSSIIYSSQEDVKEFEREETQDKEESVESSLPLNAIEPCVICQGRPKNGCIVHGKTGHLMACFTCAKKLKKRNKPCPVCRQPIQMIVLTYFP

Row | SMILES | inhibition
1 | CCOC(=O)C1CCN(Cc2c(C(=O)N3CCOCC3)nc3c(C)cccn23)CC1 | 15.2%
2 | Cc1cccc(Nc2ccccc2C(=O)NCc2ccco2)c1C | 54.5% (active)
3 | O=C(Cn1c2[n+](c3ccc(C(F)(F)F)cc31)CCCCC2)Nc1c(F)cccc1F | 13%
4 | CN(C)c1ccc(-n2cccc2/C=N/n2cnnc2)cc1 | 18.3%
5 | CCOC(=O)N1CCN(C(=O)c2ccc3c(c2)N(Cc2ccc(C)cc2)CCS3)CC1 | 6.09%
6 | CN(C)c1ccc(C(CNC(=O)c2ccc(F)cc2)c2c[nH]c3ccccc23)cc1 (stereo not drawn) | 3.11%
7 | O=C(NCCCN1CCOCC1)c1ccc2c(c1)N(Cc1cccc(F)c1)C(=O)c1ccccc1S2 | 13.8%
8 | CC1CCN(C(=O)c2cccc(S(=O)(=O)N3CCCc4ccccc43)c2)CC1 | 16.9%
9 | COc1ccc(CNC(=O)c2cc3c(=O)n4ccccc4nc3n(CC3CCCO3)c2=N)cc1 (stereo not drawn) | 22.4%
10 | Cc1ccc(S(=O)(=O)N2C[C@@H]3CCCC[C@@H]3[C@@H](C)[C@H]2c2cn(Cc3ccccc3)c3ccc(F)cc23)cc1 | 30%
11 | Cc1cccc(NC(=O)c2nnn(-c3cccc(C(F)(F)F)c3)c2N)c1 | 8%
12 | Brc1cc(Br)c(Oc2cc(Br)c(Br)cc2Br)cc1Br | 15.4%
13 | COc1ccc2cc(C3=CC(=O)C[C@H](c4ccc5c(c4)OCO5)C3)ccc2c1 | 3.41%
14 | CCOCCn1c(-c2ccccc2)nc2ccccc21 | 21.2%
15 | O=C(CN1C(=O)C2C3C=CC(C3)C2C1=O)Nc1nc(-c2ccccn2)cs1 (stereo not drawn) | 33.1%
16 | Cc1cc(NC(=O)/C=C/C(=O)N(c2ccccc2C)C(C(=O)NC2CCCC2)c2ccc(F)cc2)no1 (stereo not drawn) | 63.1% (active)
17 | COc1ccc2[nH]c(=O)c(CN(Cc3cccnc3)S(=O)(=O)c3ccccc3F)cc2c1 | 63.9% (active)
18 | CCOc1ccc(C(=O)Nc2ccc(CN3CCOCC3)cc2)cc1Cl | -7.17%
19 | O=C(Nc1ccc2ccccc2c1)Nc1ccc2snnc2c1 | 88.1% (active)
20 | Cn1cc([N+](=O)[O-])c(C(=O)Nc2ccc3c(c2)OCCO3)n1 | 15.1%

Row | SMILES | inhibition
21 | O=C(COC(=O)c1ccc(Br)o1)NC12CC3CC(CC(C3)C1)C2 | 15.9%
22 | N#CCc1ccc(OC(=O)c2cccnc2)cc1 | 12.8%
23 | C#CCSc1nnc(-c2sc3ccccc3c2Cl)o1 | -91.8%
24 | COc1ccc(OC)c(S(=O)(=O)n2c([N+](=O)[O-])cnc2C)c1 | 22.7%
25 | Cc1ccc(OCC(O)CN2CCN(CC(O)COc3ccc(C)cc3Cl)CC2)c(Cl)c1 (stereo not drawn) | 73.5% (active)
26 | CCN(CC(=O)N1CCCC1)S(=O)(=O)c1ccc(F)cc1 | -4.05%
27 | Cc1cc(C)n(-c2ccc(C(=O)O)cc2[N+](=O)[O-])n1 | -9.75%
28 | C=CCn1c(SCc2c(C)noc2C)nc2sc3c(c2c1=O)CCC(C)C3 (stereo not drawn) | 52.5% (active)
29 | O=C(NCc1cccnc1)c1ccccc1NC(=O)c1c(F)cccc1F | 12.2%
30 | OC(CNCc1ccc2c(c1)OCO2)COc1ccccc1 (stereo not drawn) | -15.2%
31 | Cc1c(NC(=O)CN(C)CC(=O)Nc2ccc(F)c(F)c2F)c(=O)n(-c2ccccc2)n1C | 7.46%
32 | CCCCn1c(N)c(N(CC(C)C)C(=O)c2ccc(Br)o2)c(=O)[nH]c1=O | 25.9%
33 | CC(=O)Nc1ccc(S(=O)(=O)Nc2ccc(N3CCOCC3)c(F)c2)cc1 | -7.04%
34 | COc1ccc(Cl)cc1C(=O)NNC(=O)c1nc2nc(C)cc(C)n2n1 | 8.57%
35 | Cc1cccc(N(C)C(=O)c2cc3c(=O)[nH]c4ccc(C)cc4c3s2)c1 | 60.9% (active)
36 | COc1ccc(NC(=O)c2cccc3c2C(=O)N(CC2CCCO2)C3)cc1OC (stereo not drawn) | -24.7%
37 | COc1ccc2cc1Oc1ccc(cc1)C[C@H]1c3cc(c(OC)cc3CCN1C)Oc1c(O)c(OC)cc3c1[C@H](C2)N(C)CC3 | 98.4% (active)
38 | CCN1/C(=C\c2ccc3ccccc3[n+]2CC)Sc2cc(C)ccc21 | 77.1% (active)
39 | O=C(CN1C(=O)C2C3CCC(C3)C2C1=O)Oc1ccc2ccccc2c1 (stereo not drawn) | 12%
40 | Cc1ccc(Cl)c(NC(=O)CN(C)CC(=O)Nc2ccc(F)c(F)c2F)c1Cl | -0.971%

Row | SMILES | inhibition
41 | CN(C(=O)CSc1cccc[n+]1[O-])C1CCCCC1 | 20.9%
42 | CCOC(=O)N1CCC(N2Cc3cccc(C(=O)Nc4c(C)cccc4CC)c3C2=O)CC1 | 12.5%
43 | Cc1sc2nc(CC(N)=O)[nH]c(=O)c2c1-c1ccccc1 | -7.25%
44 | COc1ccccc1C1CC(=O)n2c(nc(-c3ccccc3)c2-c2ccccc2)S1 (stereo not drawn) | -21.8%
45 | COC(=O)[C@@H]1C[C@@]2(O)[C@H](O)[C@H](O)[C@H](O)C[C@H]2N1Cc1ccc(C)s1 | 7.36%
46 | COc1ccc(S(=O)(=O)N2CCN(CC(=O)NCC3(N4CCOCC4)CCCCC3)CC2)cc1 | -0.077%
47 | FC(F)(F)c1ccc(CN2C[C@@H]3C(c4ccccc4)C4(c5ccccc5)CC3(C4)[C@H]2c2ccccc2)cc1 (stereo partly drawn) | 93.9% (active)
48 | O=C(NC1(C(F)(F)F)NC(=O)N(C2CCCCC2)C1=O)c1ccco1 (stereo not drawn) | 1.56%
49 | COc1cccc(-c2nnc(NC(=O)c3ccc(S(=O)(=O)N(CC(C)C)CC(C)C)cc3)o2)c1 | 72.2% (active)
50 | CC(C)CN1CCNC(=O)C1CC(=O)N(C)CC1CCOCC1 (stereo not drawn) | 11.5%
51 | COC(=O)C1=C(Nc2ccc(C)cc2)C=C(C)C(C(=O)OC)C1c1ccc(F)cc1 (stereo not drawn) | 50.9% (active)
52 | Cc1ccc(/C=C/C(=O)OCC(=O)Nc2cccnc2Cl)cc1 | 7.79%
53 | Cc1ccc(CC(=O)Nc2ccc(OC(F)F)c(Cl)c2)cc1C | 15.9%
54 | CCOC(=O)c1c(-c2ccc(-c3ccccc3)cc2)csc1NC(=O)CCC(=O)O | 9.19%
55 | COC(=O)Nc1ncc(CN2C(=O)c3ccccc3C2=O)s1 | 12.4%
56 | COc1cc(C(=O)NCc2nnc(SCC(=O)c3ccc(Cl)cc3)o2)cc(OC)c1OC | 6.35%
57 | O=C1OCCN1C(=O)[C@H]1[C@H](c2ccc(Cl)cc2)C(c2cccc(Cl)c2)=NN1c1ccc(Br)cc1 | 43%
58 | CCCOc1ccc(C2=CSC3=NCCN23)cc1Cl | 28.9%
